According to the supplement of paper PMC11732987, “Enantioselective OTUD7B fragment discovery through chemoproteomics screening and high-throughput optimisation” (Communications Chemistry, 2025):

Legend:
Test in all cases: log2 ratio of Biotin-Ahx-Ub-VS probe labelling (fragment/DMSO); higher = less target engagement (more negative = stronger competition), active = hit call of the paper (q ≤ 0.05, log2 ratio ≤ -1)
Settings in all cases: compound concentration: 200 uM; treatment time: 3 h
USP34 = USP34 (UniProt Q70CQ2)
How it was run: (§1)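 Each value is an average log2 ratio of fragment to vehicle, tested by unpaired t-test. The underlying Spectronaut label-free quantities were global-median-normalised, and only proteins with ≥2 unique peptides were included. Triplicate HEK293T lysate samples (495 µg) were exposed to fragment at 200 µM or vehicle for 3 h, then to Biotin-Ahx-Ub-VS at 0.5 µM final for 1 h, before NeutrAvidin enrichment of labelled DUBs, LysC and trypsin digestion, and diaPASEF LC-MS/MS.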

USP36 = target: T1, USP36 (UniProt Q9P275)
T1 sequence (whole entry): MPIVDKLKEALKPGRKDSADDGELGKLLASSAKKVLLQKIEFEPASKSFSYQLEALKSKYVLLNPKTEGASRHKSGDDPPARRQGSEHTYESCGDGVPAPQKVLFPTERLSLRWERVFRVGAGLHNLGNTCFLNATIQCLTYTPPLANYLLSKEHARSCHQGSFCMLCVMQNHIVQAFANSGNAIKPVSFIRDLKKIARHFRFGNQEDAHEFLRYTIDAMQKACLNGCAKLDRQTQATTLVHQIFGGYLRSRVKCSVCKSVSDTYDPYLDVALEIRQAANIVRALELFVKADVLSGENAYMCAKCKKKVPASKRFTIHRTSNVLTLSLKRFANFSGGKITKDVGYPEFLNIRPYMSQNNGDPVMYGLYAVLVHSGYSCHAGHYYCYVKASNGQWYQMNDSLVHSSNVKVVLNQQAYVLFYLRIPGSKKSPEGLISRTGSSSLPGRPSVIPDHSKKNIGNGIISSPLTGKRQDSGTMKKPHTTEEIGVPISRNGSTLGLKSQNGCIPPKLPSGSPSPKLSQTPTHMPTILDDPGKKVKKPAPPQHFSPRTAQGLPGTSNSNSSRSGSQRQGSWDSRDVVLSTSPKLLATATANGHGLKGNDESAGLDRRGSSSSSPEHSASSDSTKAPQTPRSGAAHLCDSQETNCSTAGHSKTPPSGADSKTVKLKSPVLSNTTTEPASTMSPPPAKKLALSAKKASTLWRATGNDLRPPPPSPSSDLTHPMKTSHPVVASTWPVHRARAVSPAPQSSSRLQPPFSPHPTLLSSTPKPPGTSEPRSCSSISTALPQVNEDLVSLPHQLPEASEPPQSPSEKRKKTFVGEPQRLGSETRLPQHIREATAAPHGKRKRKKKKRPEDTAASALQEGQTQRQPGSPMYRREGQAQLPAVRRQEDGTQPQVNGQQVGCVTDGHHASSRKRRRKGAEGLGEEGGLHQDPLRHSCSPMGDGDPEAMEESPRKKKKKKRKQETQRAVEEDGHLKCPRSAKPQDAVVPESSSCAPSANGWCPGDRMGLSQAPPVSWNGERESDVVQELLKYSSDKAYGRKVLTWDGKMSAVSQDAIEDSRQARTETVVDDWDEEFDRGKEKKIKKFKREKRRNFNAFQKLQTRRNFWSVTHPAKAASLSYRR
How it was run: as §1

USP38 = target: T2, USP38 (UniProt Q8NB14)
T2 sequence (whole entry): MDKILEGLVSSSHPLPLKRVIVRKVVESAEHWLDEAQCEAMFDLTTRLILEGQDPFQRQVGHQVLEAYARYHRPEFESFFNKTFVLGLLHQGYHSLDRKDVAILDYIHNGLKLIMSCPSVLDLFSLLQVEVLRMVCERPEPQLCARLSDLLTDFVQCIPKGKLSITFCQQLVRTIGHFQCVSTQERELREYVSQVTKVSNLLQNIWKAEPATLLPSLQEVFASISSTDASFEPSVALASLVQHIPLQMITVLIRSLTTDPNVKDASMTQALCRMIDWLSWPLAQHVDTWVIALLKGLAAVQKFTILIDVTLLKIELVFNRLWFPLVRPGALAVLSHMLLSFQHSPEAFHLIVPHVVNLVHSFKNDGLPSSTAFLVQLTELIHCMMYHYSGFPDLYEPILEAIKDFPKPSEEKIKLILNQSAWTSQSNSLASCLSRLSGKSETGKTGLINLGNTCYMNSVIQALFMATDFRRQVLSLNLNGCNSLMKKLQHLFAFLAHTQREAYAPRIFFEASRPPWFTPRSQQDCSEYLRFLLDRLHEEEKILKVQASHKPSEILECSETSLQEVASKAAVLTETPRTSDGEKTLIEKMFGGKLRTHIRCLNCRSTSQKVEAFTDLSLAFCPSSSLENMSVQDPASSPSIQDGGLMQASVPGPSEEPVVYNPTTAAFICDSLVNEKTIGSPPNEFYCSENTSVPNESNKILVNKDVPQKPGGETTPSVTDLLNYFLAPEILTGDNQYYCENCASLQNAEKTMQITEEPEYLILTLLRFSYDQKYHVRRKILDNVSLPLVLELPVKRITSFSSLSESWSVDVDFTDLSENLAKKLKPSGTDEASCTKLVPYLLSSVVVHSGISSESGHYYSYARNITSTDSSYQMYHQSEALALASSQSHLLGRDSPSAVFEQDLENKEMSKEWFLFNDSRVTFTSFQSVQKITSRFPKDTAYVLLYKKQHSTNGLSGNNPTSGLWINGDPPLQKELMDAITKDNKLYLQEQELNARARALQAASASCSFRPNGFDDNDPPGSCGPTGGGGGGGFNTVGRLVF
How it was run: as §1

USP39 = target: T3, USP39 (UniProt Q53GS9)
T3 sequence (whole entry): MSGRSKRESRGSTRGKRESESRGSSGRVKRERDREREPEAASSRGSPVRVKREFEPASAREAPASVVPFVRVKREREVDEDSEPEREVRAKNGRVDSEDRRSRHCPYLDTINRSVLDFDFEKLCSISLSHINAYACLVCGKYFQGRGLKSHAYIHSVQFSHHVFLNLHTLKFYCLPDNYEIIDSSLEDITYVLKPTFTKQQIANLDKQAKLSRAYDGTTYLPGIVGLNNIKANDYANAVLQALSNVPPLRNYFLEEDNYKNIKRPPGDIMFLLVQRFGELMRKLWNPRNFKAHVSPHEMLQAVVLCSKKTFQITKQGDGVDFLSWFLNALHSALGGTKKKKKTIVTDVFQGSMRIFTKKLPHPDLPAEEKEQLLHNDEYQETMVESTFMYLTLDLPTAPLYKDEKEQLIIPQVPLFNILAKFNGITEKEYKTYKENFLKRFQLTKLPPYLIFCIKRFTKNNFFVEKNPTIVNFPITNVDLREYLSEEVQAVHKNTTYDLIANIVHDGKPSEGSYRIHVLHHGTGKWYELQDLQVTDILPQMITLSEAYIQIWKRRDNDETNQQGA
How it was run: as §1

USP4 = target: T4, USP4 (UniProt Q13107)
T4 sequence (whole entry): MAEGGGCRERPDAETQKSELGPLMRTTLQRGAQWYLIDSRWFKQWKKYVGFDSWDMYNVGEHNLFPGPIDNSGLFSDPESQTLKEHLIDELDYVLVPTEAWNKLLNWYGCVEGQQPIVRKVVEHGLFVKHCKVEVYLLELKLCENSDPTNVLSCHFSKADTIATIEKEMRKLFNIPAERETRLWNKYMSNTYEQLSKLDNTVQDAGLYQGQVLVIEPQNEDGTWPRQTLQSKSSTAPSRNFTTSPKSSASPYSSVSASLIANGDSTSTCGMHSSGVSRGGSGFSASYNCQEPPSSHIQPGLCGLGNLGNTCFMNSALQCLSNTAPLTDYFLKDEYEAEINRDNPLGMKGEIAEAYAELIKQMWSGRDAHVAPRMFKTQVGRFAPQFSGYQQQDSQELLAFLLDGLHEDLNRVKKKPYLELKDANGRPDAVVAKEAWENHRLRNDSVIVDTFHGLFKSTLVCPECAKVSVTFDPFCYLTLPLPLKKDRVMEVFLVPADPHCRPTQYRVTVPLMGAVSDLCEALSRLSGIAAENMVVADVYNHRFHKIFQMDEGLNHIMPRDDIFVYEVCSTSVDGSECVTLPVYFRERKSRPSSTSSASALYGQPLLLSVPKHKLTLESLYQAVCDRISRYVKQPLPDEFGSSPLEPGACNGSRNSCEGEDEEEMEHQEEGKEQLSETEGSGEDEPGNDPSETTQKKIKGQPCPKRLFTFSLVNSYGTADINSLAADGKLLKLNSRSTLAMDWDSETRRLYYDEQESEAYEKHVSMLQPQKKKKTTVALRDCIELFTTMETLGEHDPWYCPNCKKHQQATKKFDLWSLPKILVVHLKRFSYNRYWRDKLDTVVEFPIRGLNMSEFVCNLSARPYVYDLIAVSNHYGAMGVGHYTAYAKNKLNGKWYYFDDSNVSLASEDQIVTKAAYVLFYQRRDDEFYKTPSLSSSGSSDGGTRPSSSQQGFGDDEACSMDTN
How it was run: as §1

Measured: log2 ratio of Biotin-Ahx-Ub-VS probe labelling

Chain of USP34 (Q70CQ2 whole entry, the tested form may be a part): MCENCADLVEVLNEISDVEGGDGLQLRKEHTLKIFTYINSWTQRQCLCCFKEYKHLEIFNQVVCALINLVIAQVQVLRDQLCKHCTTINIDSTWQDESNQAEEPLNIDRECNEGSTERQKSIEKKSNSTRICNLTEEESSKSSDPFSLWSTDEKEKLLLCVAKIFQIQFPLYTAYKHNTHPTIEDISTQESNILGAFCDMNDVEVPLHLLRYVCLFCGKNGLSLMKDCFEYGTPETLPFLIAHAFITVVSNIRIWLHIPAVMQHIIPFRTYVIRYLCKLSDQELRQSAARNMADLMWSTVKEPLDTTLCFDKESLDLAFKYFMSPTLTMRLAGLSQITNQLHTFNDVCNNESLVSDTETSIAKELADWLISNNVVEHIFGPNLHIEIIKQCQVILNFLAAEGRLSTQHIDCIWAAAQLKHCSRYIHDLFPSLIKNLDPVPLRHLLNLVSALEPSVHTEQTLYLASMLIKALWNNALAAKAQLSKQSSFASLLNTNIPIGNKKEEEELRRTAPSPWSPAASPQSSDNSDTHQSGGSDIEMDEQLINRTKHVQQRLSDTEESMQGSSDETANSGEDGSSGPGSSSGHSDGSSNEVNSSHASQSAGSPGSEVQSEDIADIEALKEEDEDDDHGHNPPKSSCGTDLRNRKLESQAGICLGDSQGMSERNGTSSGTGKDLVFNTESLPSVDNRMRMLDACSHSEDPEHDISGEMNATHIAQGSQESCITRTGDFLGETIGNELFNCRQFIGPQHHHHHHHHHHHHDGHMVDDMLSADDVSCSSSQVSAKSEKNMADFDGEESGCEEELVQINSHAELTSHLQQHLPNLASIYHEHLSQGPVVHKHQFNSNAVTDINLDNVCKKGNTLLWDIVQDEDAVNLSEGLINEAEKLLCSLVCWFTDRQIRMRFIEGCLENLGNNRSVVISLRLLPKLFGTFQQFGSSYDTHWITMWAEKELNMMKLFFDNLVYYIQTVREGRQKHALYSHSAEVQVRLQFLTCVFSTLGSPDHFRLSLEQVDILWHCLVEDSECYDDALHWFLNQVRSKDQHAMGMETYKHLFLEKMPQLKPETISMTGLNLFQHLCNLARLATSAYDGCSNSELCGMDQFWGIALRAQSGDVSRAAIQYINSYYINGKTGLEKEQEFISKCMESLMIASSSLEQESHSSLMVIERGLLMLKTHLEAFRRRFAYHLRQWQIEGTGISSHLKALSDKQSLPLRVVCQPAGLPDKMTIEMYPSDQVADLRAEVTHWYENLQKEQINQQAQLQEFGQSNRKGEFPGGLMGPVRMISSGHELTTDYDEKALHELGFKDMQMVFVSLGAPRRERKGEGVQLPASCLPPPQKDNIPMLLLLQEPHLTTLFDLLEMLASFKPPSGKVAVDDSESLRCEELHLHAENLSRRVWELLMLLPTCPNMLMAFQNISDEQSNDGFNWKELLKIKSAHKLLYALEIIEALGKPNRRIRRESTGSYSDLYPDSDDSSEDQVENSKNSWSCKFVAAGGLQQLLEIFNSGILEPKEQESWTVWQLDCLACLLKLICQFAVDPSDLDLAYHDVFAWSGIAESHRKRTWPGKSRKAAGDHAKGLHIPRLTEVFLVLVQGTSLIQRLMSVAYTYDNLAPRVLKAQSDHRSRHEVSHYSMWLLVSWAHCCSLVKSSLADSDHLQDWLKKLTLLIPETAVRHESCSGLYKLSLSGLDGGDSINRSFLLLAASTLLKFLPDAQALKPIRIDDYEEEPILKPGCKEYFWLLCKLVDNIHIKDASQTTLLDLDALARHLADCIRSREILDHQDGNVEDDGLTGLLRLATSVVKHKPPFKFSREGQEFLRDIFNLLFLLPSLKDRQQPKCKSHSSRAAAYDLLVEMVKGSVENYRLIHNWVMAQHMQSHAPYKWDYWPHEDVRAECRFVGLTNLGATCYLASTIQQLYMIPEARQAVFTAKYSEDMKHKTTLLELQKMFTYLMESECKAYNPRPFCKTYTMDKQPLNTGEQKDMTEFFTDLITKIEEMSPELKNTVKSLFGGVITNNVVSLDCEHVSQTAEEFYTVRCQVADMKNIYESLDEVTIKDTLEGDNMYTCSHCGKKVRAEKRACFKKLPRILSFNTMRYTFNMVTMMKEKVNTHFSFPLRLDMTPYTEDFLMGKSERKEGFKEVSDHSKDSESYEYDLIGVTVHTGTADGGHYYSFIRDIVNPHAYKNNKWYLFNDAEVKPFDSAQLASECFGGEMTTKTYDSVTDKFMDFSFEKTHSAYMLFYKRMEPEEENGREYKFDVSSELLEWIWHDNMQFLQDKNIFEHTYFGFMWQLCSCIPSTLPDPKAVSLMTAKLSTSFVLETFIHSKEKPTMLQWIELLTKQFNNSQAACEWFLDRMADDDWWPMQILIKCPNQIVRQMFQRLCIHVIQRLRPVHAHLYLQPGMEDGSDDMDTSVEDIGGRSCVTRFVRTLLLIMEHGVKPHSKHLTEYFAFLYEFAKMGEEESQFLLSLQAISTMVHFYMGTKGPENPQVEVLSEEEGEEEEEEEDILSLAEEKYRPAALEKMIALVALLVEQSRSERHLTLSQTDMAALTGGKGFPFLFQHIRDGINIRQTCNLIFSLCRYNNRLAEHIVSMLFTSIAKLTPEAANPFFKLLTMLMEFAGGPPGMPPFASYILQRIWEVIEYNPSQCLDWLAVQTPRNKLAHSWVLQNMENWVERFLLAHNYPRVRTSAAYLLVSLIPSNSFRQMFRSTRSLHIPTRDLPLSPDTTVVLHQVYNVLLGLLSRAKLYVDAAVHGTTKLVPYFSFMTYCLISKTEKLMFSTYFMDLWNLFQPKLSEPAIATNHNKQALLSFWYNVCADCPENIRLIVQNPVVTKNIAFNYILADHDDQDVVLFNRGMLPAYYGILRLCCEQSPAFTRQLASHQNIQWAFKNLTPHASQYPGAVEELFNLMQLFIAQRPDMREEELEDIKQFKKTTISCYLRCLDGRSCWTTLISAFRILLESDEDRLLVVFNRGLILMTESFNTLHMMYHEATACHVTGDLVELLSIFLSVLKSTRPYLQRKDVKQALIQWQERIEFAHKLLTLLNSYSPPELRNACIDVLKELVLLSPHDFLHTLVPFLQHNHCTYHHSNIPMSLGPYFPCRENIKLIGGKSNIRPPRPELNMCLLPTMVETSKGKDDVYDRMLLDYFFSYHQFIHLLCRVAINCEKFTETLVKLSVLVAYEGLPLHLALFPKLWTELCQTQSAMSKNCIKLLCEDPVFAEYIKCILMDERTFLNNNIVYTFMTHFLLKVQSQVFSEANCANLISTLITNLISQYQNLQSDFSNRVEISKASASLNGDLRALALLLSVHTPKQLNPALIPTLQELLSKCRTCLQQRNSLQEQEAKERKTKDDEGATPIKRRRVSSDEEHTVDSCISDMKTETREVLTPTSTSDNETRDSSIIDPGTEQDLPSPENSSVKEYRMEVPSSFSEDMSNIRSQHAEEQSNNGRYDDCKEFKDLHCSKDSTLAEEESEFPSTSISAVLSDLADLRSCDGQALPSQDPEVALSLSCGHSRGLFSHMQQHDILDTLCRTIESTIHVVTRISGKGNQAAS

O=C(CCl)N(Cc1ccsc1)C1CC1
inactive: USP34 -0.211 | USP36 0.266 | USP38 0.00214 | USP39 -0.0741 | USP4 -0.116
